Experimental data: the supplement of paper PMC11732987, “Enantioselective OTUD7B fragment discovery through chemoproteomics screening and high-throughput optimisation” (Communications Chemistry, 2025)

How the values were obtained:
Test in all cases: log2 ratio of Biotin-Ahx-Ub-VS probe labelling (fragment/DMSO); higher = less target engagement (more negative = stronger competition), active = hit call of the paper (q ≤ 0.05, log2 ratio ≤ -1)
Settings in all cases: compound concentration: 200 uM; treatment time: 3 h
[1] = biological target: USP34 (UniProt Q70CQ2)
USP34, sequence (Q70CQ2 whole entry, the tested form may be a part): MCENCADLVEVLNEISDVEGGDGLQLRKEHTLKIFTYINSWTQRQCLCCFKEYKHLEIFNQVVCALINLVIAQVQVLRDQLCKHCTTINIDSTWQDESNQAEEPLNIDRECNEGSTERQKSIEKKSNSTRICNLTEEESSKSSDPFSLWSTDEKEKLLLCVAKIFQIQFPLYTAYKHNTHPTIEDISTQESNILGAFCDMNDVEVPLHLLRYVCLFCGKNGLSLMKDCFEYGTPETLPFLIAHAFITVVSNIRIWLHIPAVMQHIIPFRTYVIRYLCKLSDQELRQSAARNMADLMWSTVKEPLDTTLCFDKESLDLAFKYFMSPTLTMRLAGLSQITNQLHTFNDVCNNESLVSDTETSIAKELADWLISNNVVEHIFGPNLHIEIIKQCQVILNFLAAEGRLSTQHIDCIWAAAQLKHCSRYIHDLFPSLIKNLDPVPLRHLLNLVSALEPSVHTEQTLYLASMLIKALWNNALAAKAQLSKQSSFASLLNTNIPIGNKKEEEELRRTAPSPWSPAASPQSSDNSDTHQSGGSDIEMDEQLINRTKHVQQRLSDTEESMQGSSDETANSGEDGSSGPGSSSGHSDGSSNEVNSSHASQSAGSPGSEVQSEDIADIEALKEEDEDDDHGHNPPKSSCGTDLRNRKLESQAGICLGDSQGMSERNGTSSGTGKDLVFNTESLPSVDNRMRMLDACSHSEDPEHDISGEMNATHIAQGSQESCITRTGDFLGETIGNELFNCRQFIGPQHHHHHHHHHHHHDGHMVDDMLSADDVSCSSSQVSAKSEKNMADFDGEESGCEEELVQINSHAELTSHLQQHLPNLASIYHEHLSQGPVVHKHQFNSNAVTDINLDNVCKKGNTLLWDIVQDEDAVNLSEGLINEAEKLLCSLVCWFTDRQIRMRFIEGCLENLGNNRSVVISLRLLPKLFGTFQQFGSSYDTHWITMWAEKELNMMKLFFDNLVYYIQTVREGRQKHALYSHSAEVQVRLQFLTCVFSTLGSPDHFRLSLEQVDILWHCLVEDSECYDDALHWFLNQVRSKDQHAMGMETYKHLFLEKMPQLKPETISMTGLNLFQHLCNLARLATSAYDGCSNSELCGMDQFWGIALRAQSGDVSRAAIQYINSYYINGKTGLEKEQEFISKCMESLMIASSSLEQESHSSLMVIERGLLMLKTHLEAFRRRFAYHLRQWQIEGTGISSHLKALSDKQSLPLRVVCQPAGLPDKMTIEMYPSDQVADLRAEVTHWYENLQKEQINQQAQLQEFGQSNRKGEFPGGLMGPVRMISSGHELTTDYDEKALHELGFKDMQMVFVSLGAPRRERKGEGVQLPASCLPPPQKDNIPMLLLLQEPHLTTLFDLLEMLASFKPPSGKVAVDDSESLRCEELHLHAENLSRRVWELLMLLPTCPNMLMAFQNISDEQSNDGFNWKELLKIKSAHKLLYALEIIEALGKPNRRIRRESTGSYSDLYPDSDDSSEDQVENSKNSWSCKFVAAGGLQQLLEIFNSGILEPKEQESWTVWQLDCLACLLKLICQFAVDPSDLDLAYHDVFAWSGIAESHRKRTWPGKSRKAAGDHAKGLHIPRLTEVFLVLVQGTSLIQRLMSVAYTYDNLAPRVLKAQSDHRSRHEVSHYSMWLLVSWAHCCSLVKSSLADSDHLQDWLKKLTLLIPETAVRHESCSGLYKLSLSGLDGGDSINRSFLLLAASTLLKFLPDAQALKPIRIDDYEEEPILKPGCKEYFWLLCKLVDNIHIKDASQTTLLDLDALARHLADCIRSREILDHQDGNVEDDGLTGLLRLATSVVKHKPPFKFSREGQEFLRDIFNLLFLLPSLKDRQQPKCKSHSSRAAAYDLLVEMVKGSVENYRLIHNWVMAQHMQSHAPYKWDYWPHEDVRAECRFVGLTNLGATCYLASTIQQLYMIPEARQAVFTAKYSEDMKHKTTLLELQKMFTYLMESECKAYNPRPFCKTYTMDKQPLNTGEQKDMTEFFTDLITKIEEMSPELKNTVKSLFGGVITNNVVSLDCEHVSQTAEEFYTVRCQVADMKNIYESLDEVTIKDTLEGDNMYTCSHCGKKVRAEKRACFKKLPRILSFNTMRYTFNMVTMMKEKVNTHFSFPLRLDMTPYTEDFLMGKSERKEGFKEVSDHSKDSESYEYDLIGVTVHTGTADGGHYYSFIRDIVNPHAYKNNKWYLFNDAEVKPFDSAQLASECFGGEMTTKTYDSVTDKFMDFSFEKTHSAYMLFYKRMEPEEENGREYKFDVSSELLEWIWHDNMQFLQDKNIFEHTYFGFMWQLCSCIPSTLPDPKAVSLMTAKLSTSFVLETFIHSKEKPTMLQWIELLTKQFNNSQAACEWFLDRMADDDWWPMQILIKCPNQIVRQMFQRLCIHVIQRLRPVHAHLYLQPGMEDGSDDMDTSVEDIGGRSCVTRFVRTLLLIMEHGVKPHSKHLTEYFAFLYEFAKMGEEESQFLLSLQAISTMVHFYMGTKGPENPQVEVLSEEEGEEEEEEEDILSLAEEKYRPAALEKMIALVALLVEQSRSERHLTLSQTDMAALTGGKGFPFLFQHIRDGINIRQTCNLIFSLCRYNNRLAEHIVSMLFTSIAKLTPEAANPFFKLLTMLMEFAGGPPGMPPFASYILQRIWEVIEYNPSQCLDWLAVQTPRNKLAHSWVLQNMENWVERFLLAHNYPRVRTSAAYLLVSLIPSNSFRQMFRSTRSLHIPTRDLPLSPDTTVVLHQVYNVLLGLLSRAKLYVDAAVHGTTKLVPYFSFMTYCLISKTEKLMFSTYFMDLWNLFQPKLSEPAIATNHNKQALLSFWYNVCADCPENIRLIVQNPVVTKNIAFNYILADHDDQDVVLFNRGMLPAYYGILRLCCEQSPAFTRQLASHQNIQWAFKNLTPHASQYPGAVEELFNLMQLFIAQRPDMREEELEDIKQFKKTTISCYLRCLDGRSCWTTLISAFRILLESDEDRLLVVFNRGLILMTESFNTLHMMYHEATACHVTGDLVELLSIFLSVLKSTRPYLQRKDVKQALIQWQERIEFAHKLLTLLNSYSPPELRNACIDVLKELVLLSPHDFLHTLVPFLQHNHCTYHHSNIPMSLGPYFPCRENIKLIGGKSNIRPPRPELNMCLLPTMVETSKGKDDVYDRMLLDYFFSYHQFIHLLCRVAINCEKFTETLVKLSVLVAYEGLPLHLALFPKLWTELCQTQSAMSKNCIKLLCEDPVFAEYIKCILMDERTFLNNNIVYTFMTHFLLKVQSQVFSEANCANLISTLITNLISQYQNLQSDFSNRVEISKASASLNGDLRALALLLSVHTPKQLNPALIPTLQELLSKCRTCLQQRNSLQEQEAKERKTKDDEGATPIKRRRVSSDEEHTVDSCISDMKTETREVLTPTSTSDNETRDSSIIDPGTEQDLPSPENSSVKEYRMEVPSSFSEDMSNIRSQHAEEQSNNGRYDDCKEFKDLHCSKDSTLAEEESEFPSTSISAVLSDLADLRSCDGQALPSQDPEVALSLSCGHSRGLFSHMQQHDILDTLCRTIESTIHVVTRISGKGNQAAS
Outline: (§1)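 Labelled DUBs from HEK293T lysate were NeutrAvidin-enriched, digested with LysC and trypsin, and run by diaPASEF LC-MS/MS. Before that, each 495 µg sample in Tris/CHAPS/IGEPAL buffer with protease inhibitors was treated in triplicate with fragment at 200 µM or vehicle for 3 h, then with Biotin-Ahx-Ub-VS at 0.5 µM final for 1 h. Values are average log2 ratios of fragment over vehicle by unpaired t-test, based on global-median-normalised Spectronaut label-free quantities from proteins with ≥2 unique peptides.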

[2] = biological target: T1, USP36 (UniProt Q9P275)
T1 sequence (whole entry): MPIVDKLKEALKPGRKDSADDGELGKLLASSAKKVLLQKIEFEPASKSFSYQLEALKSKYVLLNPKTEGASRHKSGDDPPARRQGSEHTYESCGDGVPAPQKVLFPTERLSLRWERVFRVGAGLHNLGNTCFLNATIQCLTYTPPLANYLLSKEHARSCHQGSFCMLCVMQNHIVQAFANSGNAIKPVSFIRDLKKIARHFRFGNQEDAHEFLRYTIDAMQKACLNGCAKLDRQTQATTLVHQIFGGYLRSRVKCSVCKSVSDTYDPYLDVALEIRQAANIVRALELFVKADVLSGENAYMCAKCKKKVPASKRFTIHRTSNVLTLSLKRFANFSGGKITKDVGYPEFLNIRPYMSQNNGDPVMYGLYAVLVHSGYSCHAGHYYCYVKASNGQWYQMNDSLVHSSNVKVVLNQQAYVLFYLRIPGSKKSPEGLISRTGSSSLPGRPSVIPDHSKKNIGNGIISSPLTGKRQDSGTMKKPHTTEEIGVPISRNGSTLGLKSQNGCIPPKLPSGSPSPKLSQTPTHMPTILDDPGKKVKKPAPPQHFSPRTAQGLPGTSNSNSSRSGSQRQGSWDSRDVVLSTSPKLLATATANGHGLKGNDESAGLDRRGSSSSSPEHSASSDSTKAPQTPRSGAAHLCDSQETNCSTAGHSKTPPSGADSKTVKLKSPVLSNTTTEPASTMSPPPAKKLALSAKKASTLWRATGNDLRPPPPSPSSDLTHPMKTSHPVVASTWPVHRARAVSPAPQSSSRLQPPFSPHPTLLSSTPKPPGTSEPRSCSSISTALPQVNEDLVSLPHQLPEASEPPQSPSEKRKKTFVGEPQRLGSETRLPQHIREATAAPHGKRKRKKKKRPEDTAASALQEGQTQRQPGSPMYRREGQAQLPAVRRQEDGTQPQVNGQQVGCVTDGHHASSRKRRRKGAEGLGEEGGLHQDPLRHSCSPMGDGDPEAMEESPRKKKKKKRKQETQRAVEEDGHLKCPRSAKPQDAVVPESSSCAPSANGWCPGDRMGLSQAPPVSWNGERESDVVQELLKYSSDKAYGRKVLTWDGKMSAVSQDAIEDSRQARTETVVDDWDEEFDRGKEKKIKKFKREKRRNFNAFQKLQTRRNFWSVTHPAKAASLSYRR
Outline: as §1

[3] = biological target: T2, USP38 (UniProt Q8NB14)
T2 sequence (whole entry): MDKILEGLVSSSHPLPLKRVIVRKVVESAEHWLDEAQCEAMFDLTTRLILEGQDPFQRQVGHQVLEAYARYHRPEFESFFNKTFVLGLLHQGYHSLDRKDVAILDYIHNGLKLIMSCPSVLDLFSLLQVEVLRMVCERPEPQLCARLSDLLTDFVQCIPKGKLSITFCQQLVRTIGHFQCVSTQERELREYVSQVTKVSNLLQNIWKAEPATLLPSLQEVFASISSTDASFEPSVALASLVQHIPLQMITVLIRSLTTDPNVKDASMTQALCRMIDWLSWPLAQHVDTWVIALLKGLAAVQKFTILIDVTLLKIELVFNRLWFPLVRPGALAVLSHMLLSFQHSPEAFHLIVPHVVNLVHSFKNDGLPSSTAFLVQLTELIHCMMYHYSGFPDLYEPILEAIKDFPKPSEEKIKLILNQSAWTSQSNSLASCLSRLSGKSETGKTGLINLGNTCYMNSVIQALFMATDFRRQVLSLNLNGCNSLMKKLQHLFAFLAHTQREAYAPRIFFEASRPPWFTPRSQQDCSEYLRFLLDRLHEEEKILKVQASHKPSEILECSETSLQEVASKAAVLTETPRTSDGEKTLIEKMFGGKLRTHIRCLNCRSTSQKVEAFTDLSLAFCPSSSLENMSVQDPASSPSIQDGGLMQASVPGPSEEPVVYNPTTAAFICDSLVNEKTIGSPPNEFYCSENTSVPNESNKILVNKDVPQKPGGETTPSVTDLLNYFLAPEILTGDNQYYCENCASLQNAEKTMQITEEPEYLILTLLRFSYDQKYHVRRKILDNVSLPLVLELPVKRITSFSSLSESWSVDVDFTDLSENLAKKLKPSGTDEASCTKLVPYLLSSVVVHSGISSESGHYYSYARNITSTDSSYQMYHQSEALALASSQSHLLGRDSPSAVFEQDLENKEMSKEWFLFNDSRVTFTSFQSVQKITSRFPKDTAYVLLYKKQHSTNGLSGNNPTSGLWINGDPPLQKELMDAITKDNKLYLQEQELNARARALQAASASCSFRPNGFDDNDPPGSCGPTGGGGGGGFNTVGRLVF
Outline: as §1

[4] = biological target: T3, USP39 (UniProt Q53GS9)
T3 sequence (whole entry): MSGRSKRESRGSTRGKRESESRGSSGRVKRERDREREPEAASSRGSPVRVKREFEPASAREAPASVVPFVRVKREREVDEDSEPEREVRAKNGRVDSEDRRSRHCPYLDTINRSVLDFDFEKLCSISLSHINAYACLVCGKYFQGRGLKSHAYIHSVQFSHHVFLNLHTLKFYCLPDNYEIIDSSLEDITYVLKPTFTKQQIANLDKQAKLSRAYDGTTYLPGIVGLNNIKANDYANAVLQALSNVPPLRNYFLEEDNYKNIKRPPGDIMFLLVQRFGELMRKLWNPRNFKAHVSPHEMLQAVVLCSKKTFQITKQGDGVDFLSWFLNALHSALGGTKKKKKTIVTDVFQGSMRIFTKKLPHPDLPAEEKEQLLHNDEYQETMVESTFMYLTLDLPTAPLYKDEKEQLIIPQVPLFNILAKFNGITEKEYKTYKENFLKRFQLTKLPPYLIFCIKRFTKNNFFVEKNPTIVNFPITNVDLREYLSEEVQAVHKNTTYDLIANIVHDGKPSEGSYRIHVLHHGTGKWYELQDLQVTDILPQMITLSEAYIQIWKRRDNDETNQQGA
Outline: as §1

[5] = biological target: T4, USP4 (UniProt Q13107)
T4 sequence (whole entry): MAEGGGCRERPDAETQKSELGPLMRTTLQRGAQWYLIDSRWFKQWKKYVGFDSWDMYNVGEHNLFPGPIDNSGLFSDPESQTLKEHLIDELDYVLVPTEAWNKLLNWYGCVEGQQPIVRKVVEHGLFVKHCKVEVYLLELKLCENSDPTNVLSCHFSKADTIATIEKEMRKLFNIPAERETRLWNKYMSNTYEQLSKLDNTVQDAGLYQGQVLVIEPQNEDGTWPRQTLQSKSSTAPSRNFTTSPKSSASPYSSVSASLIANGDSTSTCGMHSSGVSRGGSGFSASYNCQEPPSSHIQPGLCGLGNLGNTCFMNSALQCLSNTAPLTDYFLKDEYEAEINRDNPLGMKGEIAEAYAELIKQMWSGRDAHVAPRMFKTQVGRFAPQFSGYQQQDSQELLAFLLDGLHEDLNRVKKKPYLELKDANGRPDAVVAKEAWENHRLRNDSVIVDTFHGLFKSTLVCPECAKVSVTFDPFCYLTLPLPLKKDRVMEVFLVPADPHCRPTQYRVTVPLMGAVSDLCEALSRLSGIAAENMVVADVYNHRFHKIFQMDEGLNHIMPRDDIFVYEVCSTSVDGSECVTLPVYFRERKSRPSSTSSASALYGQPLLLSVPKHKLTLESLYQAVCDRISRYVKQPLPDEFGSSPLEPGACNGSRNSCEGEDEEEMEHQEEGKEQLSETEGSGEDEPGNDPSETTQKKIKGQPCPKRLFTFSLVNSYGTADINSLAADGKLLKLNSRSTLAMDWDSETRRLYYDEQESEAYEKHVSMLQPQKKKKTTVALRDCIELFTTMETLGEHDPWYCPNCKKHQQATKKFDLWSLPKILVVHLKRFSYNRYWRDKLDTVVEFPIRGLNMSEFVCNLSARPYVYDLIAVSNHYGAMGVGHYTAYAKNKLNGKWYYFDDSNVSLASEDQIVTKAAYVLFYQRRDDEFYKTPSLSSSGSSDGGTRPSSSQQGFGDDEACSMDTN
Outline: as §1

Measured: log2 ratio of Biotin-Ahx-Ub-VS probe labelling

Cc1n[nH]c2c1CN(C(=O)CCl)CC2
inactive: [1] -0.404 | [2] -0.284 | [3] -0.715 | [4] 0.183 | [5] -0.888
